Experimental findings from PubChem BioAssay AID488854 (National Center for Advancing Translational Sciences (NCATS), 2010) are described below.

Inconclusive results are not listed. Values without a mark were called inactive. Active and inactive are the calls of the source. Calls come from the whole dose curve; as a rule, active = well fitted activation curve with a large enough effect; inconclusive = small, poorly fitted or top-dose-only effect; inactive = no such curve, though single readings can be large or run the other way.

For the assay, the target named is Lysosomal acid glucosylceramidase (Homo sapiens) (UniProt P04062). Nature of the assay: qHTS Assay for Inhibitors and Activators of N370S glucocerebrosidase as a Potential Chaperone Treatment of Gaucher Disease: Confirmation for Probe SAR. To be noted: N370S GC spleen homogenate, 4MU-glucoside fluorescence; series mostly up to 57.5 µM; activity change, positive = activation: at the top concentration. The text has this: NIH Chemical Genomics Center [NCGC] NIH Molecular Libraries Probe Production Centers Network [MLPCN] MLPCN Grant: MH086442-01 Assay Submitter (PI): Wei Zheng Glucocerebrosidase (GC) catalyzes the hydrolysis of beta-glucocerebroside to glucose and ceramide in lysosomes. Mutations in the glucocerebrosidase gene result in Gaucher disease, an autosomal recessive lysosomal storage disorder. Many of the mutations encountered in patients with Gaucher disease are missense alterations that may cause misfolding, decreased stability and/or mistrafficking of this lysosomal protein. […] These inhibitors include iminosugar analogs and three non-iminosugar inhibitors identified from a previous HTS of 62,000 compounds with the wild type recombinant enzyme. However, the enhancement of enzyme activity by the chaperone action of an enzyme inhibitor must be balanced against the direct inhibition of the enzyme. An enzyme activator could also function as a chaperone by binding to the enzyme and helping to correct its misfolding and mistrafficking. While activators for GC have not yet been identified, they may have better therapeutic potential than inhibitors. Therefore the discovery and development of chemical activators may provide a new strategy for the chaperone therapy. We have optimized a new assay using N370S mutant GC derived from the spleen of a Gaucher patient. […] In addition, the MLPCN compound library has expanded, which increases the chance of finding new and better probes.
Sequence of Lysosomal acid glucosylceramidase (Homo sapiens) (P04062 whole entry N409S): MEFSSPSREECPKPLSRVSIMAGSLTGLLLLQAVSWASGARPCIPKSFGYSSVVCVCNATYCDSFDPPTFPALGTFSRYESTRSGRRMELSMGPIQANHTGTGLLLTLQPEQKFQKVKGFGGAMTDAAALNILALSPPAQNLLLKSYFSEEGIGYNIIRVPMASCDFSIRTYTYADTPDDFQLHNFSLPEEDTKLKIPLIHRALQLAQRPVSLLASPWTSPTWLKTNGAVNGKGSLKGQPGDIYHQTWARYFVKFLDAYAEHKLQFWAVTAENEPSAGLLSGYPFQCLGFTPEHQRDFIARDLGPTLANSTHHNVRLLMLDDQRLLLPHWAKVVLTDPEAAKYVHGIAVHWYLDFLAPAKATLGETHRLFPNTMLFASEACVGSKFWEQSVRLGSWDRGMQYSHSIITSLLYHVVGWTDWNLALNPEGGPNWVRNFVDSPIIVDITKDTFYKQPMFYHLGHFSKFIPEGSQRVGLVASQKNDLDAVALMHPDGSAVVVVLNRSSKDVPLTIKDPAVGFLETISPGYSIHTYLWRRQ
NCGC Assay Protocol Summary: This is a fluorogenic enzyme assay with 4-methylumbelliferyl-beta-D-glucopyranoside as the substrate and N370S glucocerebrosidase from human spleen homogenate as the enzyme preparation. Upon the hydrolysis of this fluorogenic substrate, the resulting product, […] which can be detected by a standard fluorescence plate reader. Data were normalized to the controls for basal activity (without enzyme) and 100% activity (with enzyme). The AC50 values were determined from concentration-response data modeled with the standard Hill equation. Assay buffer: 50 mM citric acid (titrated with potassium phosphate to pH 5.0), 100 mM potassium chloride, 10 mM sodium chloride, 1 mM magnesium chloride, 0.01% Tween-20. 1536-well assay protocol: (1) Add 2 ul/well of spleen homogenate (27 ug final) (2) Add 23 nL compounds in DMSO solution. The final titration was 0.5 nM to 58 uM. (3) Add 2 ul of substrate (1 mM final) (4) Incubate at 37C for 40 min. (5) Add 2 ul stop solution (1M NaOH and 1M Glycine mixture, pH 10) (6) Detect the assay plate in a ViewLux plate reader (PerkinElmer) with Ex=365 nm and Em=440nm. Keywords: Glucocerebrosidase, beta-glucosidase, Gaucher Disease, pharmacological chaperone, chaperone therapy, high throughput screening, glucocerebrosidase inhibitor, MLSMR, MLSCN, NIH Roadmap, qHTS and NCGC
(In general: qHTS replaces the single test concentration by a dilution series.)
For the compound `Cc1cc(C)n2ncc(C(=O)Nc3ccc(C(F)(F)F)cc3)c2n1`, the Potency was 2.06 µM (active).
For `Cc1cc(-c2ccccc2)n2ncc(C(=O)Nc3ccc(Cl)c(Cl)c3)c2n1`, the “activity change, positive = activation” value is 26.4%.
Turning to `Cc1cc(C)n2ncc(C(=O)Nc3ccncc3)c2n1`, the “activity change, positive = activation” value was -4.5%.
Same read-out and setting: then `CC(=O)Nc1ccc(NC(=O)c2cnn3c(C)cc(C)nc23)cc1`, with -1.46%.
For `Cc1cc(C)n2ncc(C(=O)Nc3ccc4c(c3)OCCO4)c2n1`, the Potency was 5.8 µM (active).
On to `COc1ccc(NC(=O)c2cnn3c(C)cc(C)nc23)cc1Cl`, for which the Potency is 2.06 µM (active).
Consider `O=C(Nc1ccccc1Sc1ccccc1)c1cnn2c1NC(=C1CC1)C=C2C(F)(F)F`, for which the Potency was 14.1 µM (active).
